Measurements: the supplement of paper PMC10849652
Targets with a hit are over-represented here; the source holds about 8,800 in all. About 0.5% of all pairs of compound and target were hits. A number with no mark means an inactive call.

Legend:
Assay in all cases: log2 fold change, soluble protein after heating vs DMSO (PISA); higher = thermal stabilisation; K562 lysate, 10 uM; active = over 0.2 and 3.5 SD of the protein, either way, in both replicates (recomputed)
[1] = compound: CCCS(=O)(=O)Nc1ccc(F)c(C(=O)c2c[nH]c3ncc(-c4ccc(Cl)cc4)cc23)c1F [vemurafenib]
Method in brief: (§1)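 Quantification was by TMTpro 16plex LC-MS/MS with equalised channel sums, applied to the supernatant after 21,000xg for 90 min. Samples were crude K562 extract at 1 mg/mL protein in PBS pH 7.4 with 1 mM MgCl2, treated with 10 μM compound for 30 min, heated for 3 min across 48°C-58°C, pooled and brought to 0.5% NP-40 at 4°C. Values are log-two fold changes in thermal stability relative to solvent controls, from duplicates.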

[2] = compound: CCCS(=O)(=O)Nc1ccc(F)c(C(=O)c2c[nH]c3ncc(Cl)cc23)c1F
Method in brief: as §1

[3] = compound: CCN(CCCOc1ccc2c(Nc3cc(CC(=O)Nc4cccc(F)c4)[nH]n3)ncnc2c1)CCOP(=O)(O)O [barasertib]
Method in brief: as §1

[4] = compound: CC[C@@H]1C(=O)N(C)c2cnc(Nc3ccc(C(=O)NC4CCN(C)CC4)cc3OC)nc2N1C1CCCC1
Method in brief: as §1

[5] = compound: CC[C@@H]1C(=O)N(C)c2cnc(Nc3ccc(C(=O)N[C@H]4CC[C@H](N5CCN(CC6CC6)CC5)CC4)cc3OC)nc2N1C(C)C [volasertib]
Method in brief: as §1

[6] = compound: CCn1c(C(=O)N(C2CC2)C2CC2)cc2c3c(ncn3C)c(Nc3cc(C)n(C)n3)nc21
Method in brief: as §1

[7] = compound: CCn1cc(-c2ccnc3[nH]c(-c4cccc(CN(C)C)c4)cc23)c(-c2ccc(NC(=O)N(C)C)cc2)n1
Method in brief: as §1

[8] = compound: CN1CCC(CNc2ccc3ncc(-c4cccc(OC(F)(F)F)c4)n3n2)CC1
Method in brief: as §1

[9] = compound: CN1CCN(CCOc2cc(OC3CCOCC3)c3c(Nc4c(Cl)ccc5c4OCO5)ncnc3c2)CC1 [saracatinib]
Method in brief: as §1

[10] = compound: CN1CCN(c2nc(C3=C(c4c[nH]c5ccccc45)C(=O)NC3=O)c3ccccc3n2)CC1 [sotrastaurin]
Method in brief: as §1

[11] = compound: CN1CC[C@H](c2c(O)cc(O)c3c(=O)cc(-c4ccccc4Cl)oc23)[C@H](O)C1 [alvocidib]
Method in brief: as §1

[12] = compound: CN1CCc2c(c3ccccc3n2Cc2ccc(C(=O)NO)cc2)C1 [Tubastatin A]
Method in brief: as §1

[13] = compound: CNC(=O)C1=CC=CC=C1NC2=NC(=NC=C2Cl)NC3=C(C=C(C=C3)N4CCOCC4)OC
Method in brief: as §1

[14] = compound: CNC(=O)c1ccc(Nc2ncc(C(F)(F)F)c(NCc3nccnc3N(C)S(C)(=O)=O)n2)cc1 [defactinib]
Method in brief: as §1

[15] = compound: CNc1nc(-c2ccc3c(N)n[nH]c3c2)cc(N2C[C@@H](C(=O)NC3CCCCC3)CC[C@H]2C)n1
Method in brief: as §1

[16] = compound: COC(=O)N[C@@H](C)CNc1nccc(-c2cn(C(C)C)nc2-c2cc(Cl)cc(NS(C)(=O)=O)c2F)n1 [encorafenib]
Method in brief: as §1

[17] = compound: COC(=O)[C@H](CCSC)NC(=O)C1=C(C=C(C=C1)NC[C@H](CS)N)C2=CC=CC=C2
Method in brief: as §1

[18] = compound: COc1cc(Nc2ncc3c(n2)-c2ccc(Cl)cc2C(c2c(F)cccc2OC)=NC3)ccc1C(=O)O [alisertib]
Method in brief: as §1

[19] = compound: COc1cc2nc(-c3cc(F)ccc3O)nc(N[C@@H]3CNC[C@H]3C(C)(C)O)c2cc1OC
Method in brief: as §1

[20] = compound: COc1cc2ncnc(Nc3ccc(F)c(Cl)c3)c2cc1OCCCN1CCOCC1 [gefitinib]
Method in brief: as §1

UniProt O94906, sequence (O94906 whole entry, looked up): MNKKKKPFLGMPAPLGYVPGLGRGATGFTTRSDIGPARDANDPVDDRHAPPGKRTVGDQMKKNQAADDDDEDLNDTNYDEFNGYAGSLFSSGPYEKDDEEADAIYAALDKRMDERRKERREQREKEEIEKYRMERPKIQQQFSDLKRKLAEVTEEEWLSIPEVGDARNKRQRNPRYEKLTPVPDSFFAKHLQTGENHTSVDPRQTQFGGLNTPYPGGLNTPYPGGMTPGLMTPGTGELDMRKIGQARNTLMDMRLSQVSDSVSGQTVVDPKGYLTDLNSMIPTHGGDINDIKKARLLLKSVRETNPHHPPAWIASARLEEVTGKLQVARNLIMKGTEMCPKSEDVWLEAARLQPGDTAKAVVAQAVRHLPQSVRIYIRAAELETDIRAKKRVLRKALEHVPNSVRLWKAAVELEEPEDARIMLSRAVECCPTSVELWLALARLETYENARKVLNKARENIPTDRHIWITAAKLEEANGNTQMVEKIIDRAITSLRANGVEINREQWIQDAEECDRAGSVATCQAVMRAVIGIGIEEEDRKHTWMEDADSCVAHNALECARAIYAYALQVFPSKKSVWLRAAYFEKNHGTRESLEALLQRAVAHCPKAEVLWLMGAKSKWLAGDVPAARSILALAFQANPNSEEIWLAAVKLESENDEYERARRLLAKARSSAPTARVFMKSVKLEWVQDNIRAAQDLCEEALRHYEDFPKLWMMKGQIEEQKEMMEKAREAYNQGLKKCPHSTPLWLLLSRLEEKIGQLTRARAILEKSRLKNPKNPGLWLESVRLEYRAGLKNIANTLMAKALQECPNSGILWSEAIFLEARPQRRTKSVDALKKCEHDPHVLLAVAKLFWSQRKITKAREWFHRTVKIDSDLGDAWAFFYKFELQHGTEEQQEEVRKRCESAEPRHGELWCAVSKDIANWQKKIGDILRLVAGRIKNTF
UniProt Q9Y606, sequence (Q9Y606 whole entry, looked up): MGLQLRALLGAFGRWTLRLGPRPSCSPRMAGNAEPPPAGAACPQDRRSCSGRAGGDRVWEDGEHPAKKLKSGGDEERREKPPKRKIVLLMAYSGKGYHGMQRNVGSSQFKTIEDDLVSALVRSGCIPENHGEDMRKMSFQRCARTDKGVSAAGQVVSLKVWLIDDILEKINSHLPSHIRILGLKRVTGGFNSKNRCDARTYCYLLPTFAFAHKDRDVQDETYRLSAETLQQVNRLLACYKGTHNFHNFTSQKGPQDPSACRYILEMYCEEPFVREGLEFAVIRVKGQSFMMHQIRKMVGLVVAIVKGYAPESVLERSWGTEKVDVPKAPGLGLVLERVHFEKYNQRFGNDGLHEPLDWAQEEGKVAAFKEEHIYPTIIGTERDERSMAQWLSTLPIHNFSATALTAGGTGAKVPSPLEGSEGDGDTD
UniProt P15735, sequence (P15735 whole entry, looked up): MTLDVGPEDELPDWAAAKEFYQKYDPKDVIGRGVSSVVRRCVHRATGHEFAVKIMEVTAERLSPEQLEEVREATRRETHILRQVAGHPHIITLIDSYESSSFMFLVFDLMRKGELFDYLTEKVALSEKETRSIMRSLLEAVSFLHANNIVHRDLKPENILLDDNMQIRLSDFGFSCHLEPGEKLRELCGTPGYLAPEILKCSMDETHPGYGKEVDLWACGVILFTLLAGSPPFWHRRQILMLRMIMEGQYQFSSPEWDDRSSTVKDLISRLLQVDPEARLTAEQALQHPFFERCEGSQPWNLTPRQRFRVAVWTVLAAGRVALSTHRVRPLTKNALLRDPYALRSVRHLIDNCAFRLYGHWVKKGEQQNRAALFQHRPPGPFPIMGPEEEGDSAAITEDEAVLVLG
UniProt Q8TBX8, sequence (Q8TBX8 whole entry, looked up): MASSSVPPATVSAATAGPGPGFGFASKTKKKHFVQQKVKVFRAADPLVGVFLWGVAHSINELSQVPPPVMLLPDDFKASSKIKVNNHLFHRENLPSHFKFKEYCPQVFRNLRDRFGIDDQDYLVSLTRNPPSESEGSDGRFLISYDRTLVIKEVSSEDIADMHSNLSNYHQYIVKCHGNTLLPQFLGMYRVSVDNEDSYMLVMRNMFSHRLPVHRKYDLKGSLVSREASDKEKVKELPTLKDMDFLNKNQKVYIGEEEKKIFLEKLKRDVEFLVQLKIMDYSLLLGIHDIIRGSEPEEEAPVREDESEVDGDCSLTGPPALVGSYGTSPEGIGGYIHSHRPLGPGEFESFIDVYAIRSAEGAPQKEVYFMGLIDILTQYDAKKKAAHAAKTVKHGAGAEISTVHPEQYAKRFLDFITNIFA
UniProt Q9BUL8, sequence (Q9BUL8 whole entry, looked up): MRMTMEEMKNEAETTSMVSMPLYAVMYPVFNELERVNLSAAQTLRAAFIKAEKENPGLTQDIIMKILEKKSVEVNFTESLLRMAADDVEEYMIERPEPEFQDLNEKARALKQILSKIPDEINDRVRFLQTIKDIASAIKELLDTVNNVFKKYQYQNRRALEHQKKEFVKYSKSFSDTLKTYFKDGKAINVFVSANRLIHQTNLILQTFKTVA
UniProt P50336, sequence (P50336 whole entry, looked up): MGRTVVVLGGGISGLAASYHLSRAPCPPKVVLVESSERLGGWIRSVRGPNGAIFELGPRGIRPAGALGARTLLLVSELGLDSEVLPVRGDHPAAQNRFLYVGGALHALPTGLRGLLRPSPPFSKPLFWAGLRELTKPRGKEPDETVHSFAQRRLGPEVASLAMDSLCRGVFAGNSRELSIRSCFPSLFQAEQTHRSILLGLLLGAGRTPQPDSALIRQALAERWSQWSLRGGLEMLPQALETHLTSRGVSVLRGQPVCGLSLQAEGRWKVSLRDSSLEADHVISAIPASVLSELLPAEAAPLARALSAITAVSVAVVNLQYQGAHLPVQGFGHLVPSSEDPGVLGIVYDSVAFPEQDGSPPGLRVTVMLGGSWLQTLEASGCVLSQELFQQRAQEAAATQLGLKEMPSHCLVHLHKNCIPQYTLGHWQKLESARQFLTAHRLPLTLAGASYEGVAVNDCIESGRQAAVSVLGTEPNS
UniProt Q96C36, sequence (Q96C36 whole entry, looked up): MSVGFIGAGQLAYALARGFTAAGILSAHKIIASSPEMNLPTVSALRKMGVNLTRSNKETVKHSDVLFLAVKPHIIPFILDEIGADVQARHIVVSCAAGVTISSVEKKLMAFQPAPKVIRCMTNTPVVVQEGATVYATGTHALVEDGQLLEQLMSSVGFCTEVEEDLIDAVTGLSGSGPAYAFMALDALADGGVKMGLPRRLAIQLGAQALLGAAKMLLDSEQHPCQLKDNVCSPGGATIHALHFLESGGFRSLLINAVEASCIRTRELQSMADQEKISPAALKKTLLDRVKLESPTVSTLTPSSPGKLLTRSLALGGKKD

Row | Target | log2 fold change [1] | log2 fold change [2] | log2 fold change [3] | log2 fold change [4] | log2 fold change [5] | log2 fold change [6] | log2 fold change [7] | log2 fold change [8] | log2 fold change [9] | log2 fold change [10] | log2 fold change [11] | log2 fold change [12] | log2 fold change [13] | log2 fold change [14] | log2 fold change [15] | log2 fold change [16] | log2 fold change [17] | log2 fold change [18] | log2 fold change [19] | log2 fold change [20]
1 | PIP4K2C (UniProt Q8TBX8) | 0.039 | -0.028 | -0.045 | 0.463 (active) | 0.206 | 0.103 | -0.114 | 0.225 | -0.01 | -0.019 | 0.47 (active) | 0.022 | 0.125 | 0.092 | -0.07 | 0.139 | -0.085 | 0.013 | 0.104 | 0.083
2 | PRKACA (UniProt P17612) | -0.036 | -0.016 | 0.006 | 0.095 | -0.043 | -0.081 | -0.418 | 0.351 | -0.075 | 0.216 | -0.118 | 0.008 | 0.034 | 0.177 | 0.082 | -0.052 | -0.059 | 0.027 | 0.558 (active) | -0.01
3 | PDCD10 (UniProt Q9BUL8) | -0.021 | -0.002 | 0.006 | -0.012 | 0.007 | 0 | -0.269 (active) | 0.029 | 0.016 | 0.04 | -0.053 | -0.002 | 0.013 | 0.029 | -0.005 | -0.019 | 0.034 | 0.01 | 0.05 | -0.025
4 | PHKG2 (UniProt P15735) | -0.074 | -0.055 | 0.126 | 0.074 | 0.073 | -0.007 | -0.103 | 0.045 | 0.062 | -0.054 | 0.107 | -0.044 | 0.268 | 0.001 | 0.033 | -0.039 | 0.056 | -0.045 | 0.192 | 0.03
5 | PYCR2 (UniProt Q96C36) | 0.004 | -0.005 | 0.006 | 0.036 | 0.016 | -0.001 | 0.099 | 0.012 | -0.012 | -0.014 | -0.052 | 0.041 | 0.004 | 0.001 | 0.011 | -0.005 | -0.038 | 0.013 | -0.001 | -0.005
6 | PRPF6 (UniProt O94906) | -0.019 | 0.004 | 0.039 | -0.057 | -0.015 | 0.019 | 0.034 | -0.049 | 0.009 | 0.025 | 0.006 | -0.096 | 0.01 | 0.025 | -0.011 | 0.024 | 0.22 (active) | 0.008 | 0.009 | -0.016
7 | PUS1 (UniProt Q9Y606) | 0.026 | 0.002 | 0.055 | -0.086 | -0.077 | 0.028 | -0.058 | -0.02 | 0.035 | -0.027 | -0.002 | -0.049 | -0.008 | 0.002 | -0.029 | 0 | 0.086 | 0.005 | 0.014 | -0.019
8 | PPOX (UniProt P50336) | 0.058 | 0.02 | -0.093 | -0.036 | -0.007 | -0.096 | -0.075 | -0.018 | -0.044 | -0.021 | -0.004 | -0.124 | 0.257 | -0.03 | 0.107 | -0.017 | 0.076 | 0.005 | -0.035 | -0.043
